Data taken from ChEMBL document CHEMBL2218924, “A broad activity screen in support of a chemogenomic map for kinase signalling research and drug discovery” (Biochem J, 2013).

How the values were obtained:
[1] = molecular target: Rho-associated protein kinase 2 (Homo sapiens) (UniProt O75116); conditions: at 1 µM
[2] = molecular target: Rho-associated protein kinase 2 (Homo sapiens) (UniProt O75116); conditions: at 10 µM
[3] = molecular target: Proto-oncogene tyrosine-protein kinase receptor Ret (Homo sapiens) (UniProt P07949); conditions: at 1 µM
[4] = molecular target: Proto-oncogene tyrosine-protein kinase receptor Ret (Homo sapiens) (UniProt P07949); conditions: at 10 µM
[5] = molecular target: Macrophage-stimulating protein receptor (Homo sapiens) (UniProt Q04912); conditions: at 10 µM
[6] = molecular target: Proto-oncogene tyrosine-protein kinase ROS (Homo sapiens) (UniProt P08922); conditions: at 1 µM
[7] = molecular target: Proto-oncogene tyrosine-protein kinase ROS (Homo sapiens) (UniProt P08922); conditions: at 10 µM
[8] = molecular target: T1, Tyrosine-protein kinase receptor TYRO3 (Homo sapiens) (UniProt Q06418); conditions: at 1 µM
T1 sequence (whole entry): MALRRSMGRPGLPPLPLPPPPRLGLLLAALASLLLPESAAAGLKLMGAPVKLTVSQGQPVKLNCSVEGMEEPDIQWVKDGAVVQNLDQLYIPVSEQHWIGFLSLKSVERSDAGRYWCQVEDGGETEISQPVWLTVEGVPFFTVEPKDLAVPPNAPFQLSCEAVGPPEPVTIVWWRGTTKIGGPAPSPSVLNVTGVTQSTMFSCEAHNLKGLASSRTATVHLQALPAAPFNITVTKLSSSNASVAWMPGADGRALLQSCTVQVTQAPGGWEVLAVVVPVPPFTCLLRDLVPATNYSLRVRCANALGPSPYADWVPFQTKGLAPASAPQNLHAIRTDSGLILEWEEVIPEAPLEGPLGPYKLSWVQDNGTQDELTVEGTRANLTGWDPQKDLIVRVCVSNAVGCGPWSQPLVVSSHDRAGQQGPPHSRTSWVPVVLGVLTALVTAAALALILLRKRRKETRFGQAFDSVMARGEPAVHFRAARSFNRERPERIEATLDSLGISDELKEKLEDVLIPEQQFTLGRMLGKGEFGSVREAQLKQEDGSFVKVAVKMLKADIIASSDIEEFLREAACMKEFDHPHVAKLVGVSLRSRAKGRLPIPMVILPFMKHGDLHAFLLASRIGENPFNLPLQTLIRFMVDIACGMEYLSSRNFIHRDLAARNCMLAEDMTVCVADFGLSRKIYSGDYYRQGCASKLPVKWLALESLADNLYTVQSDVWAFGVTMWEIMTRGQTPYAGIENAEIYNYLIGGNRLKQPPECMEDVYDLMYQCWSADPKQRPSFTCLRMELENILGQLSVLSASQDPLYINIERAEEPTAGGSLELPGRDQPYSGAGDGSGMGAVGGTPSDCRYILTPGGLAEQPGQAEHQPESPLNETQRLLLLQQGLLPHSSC

[9] = molecular target: T1, Tyrosine-protein kinase receptor TYRO3 (Homo sapiens); conditions: at 10 µM
[10] = molecular target: Ribosomal protein S6 kinase alpha-1 (Homo sapiens) (UniProt Q15418); conditions: at 1 µM
[11] = molecular target: Ribosomal protein S6 kinase alpha-1 (Homo sapiens) (UniProt Q15418); conditions: at 10 µM
[12] = molecular target: Ribosomal protein S6 kinase alpha-3 (Homo sapiens) (UniProt P51812); conditions: at 1 µM
[13] = molecular target: Ribosomal protein S6 kinase alpha-3 (Homo sapiens) (UniProt P51812); conditions: at 10 µM
[14] = molecular target: Ribosomal protein S6 kinase alpha-2 (Homo sapiens) (UniProt Q15349); conditions: at 1 µM
[15] = molecular target: Ribosomal protein S6 kinase alpha-2 (Homo sapiens) (UniProt Q15349); conditions: at 10 µM
[16] = molecular target: Ribosomal protein S6 kinase alpha-6 (Homo sapiens) (UniProt Q9UK32); conditions: at 1 µM
[17] = molecular target: Ribosomal protein S6 kinase alpha-6 (Homo sapiens) (UniProt Q9UK32); conditions: at 10 µM
[18] = molecular target: Mitogen-activated protein kinase 14 (Homo sapiens) (UniProt Q16539); conditions: at 1 µM
[19] = molecular target: Mitogen-activated protein kinase 14 (Homo sapiens) (UniProt Q16539); conditions: at 10 µM
[20] = molecular target: Macrophage-stimulating protein receptor (Homo sapiens) (UniProt Q04912); conditions: at 1 µM

Rho-associated protein kinase 2 (Homo sapiens), sequence (O75116 whole entry, looked up): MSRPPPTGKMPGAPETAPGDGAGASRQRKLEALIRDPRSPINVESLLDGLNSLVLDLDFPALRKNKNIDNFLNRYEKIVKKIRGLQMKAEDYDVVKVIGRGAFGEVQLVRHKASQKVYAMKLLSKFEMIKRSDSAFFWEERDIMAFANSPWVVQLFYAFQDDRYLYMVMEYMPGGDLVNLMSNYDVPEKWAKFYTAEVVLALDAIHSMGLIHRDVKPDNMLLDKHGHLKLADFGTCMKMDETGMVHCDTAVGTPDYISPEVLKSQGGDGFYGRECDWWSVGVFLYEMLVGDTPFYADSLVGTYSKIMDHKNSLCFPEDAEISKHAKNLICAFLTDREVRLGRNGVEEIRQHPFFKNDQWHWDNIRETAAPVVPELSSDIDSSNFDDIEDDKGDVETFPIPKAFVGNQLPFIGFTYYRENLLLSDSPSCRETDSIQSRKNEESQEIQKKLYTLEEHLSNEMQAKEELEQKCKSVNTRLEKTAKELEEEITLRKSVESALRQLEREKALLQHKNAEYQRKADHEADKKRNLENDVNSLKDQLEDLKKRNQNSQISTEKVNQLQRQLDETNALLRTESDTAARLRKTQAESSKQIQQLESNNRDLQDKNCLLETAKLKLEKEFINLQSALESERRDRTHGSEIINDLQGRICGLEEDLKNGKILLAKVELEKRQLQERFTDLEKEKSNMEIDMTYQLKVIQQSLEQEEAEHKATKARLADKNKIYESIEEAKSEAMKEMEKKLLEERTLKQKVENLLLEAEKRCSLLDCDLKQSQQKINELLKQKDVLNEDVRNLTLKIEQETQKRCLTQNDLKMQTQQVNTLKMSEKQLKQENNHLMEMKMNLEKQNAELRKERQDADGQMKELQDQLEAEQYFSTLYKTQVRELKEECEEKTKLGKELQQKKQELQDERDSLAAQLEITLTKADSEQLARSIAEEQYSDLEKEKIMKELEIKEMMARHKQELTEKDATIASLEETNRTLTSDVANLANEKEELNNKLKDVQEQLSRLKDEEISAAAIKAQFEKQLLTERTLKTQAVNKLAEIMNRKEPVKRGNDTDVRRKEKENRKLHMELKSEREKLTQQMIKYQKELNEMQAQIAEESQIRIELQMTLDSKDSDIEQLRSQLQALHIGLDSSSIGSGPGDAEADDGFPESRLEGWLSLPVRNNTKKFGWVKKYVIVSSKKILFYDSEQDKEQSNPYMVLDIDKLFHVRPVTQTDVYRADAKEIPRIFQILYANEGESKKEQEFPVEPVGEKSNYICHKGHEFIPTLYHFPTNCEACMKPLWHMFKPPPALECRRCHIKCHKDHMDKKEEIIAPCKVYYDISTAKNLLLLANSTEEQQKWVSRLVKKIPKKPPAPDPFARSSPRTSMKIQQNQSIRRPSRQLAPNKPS
Proto-oncogene tyrosine-protein kinase ROS (Homo sapiens), sequence (P08922 whole entry): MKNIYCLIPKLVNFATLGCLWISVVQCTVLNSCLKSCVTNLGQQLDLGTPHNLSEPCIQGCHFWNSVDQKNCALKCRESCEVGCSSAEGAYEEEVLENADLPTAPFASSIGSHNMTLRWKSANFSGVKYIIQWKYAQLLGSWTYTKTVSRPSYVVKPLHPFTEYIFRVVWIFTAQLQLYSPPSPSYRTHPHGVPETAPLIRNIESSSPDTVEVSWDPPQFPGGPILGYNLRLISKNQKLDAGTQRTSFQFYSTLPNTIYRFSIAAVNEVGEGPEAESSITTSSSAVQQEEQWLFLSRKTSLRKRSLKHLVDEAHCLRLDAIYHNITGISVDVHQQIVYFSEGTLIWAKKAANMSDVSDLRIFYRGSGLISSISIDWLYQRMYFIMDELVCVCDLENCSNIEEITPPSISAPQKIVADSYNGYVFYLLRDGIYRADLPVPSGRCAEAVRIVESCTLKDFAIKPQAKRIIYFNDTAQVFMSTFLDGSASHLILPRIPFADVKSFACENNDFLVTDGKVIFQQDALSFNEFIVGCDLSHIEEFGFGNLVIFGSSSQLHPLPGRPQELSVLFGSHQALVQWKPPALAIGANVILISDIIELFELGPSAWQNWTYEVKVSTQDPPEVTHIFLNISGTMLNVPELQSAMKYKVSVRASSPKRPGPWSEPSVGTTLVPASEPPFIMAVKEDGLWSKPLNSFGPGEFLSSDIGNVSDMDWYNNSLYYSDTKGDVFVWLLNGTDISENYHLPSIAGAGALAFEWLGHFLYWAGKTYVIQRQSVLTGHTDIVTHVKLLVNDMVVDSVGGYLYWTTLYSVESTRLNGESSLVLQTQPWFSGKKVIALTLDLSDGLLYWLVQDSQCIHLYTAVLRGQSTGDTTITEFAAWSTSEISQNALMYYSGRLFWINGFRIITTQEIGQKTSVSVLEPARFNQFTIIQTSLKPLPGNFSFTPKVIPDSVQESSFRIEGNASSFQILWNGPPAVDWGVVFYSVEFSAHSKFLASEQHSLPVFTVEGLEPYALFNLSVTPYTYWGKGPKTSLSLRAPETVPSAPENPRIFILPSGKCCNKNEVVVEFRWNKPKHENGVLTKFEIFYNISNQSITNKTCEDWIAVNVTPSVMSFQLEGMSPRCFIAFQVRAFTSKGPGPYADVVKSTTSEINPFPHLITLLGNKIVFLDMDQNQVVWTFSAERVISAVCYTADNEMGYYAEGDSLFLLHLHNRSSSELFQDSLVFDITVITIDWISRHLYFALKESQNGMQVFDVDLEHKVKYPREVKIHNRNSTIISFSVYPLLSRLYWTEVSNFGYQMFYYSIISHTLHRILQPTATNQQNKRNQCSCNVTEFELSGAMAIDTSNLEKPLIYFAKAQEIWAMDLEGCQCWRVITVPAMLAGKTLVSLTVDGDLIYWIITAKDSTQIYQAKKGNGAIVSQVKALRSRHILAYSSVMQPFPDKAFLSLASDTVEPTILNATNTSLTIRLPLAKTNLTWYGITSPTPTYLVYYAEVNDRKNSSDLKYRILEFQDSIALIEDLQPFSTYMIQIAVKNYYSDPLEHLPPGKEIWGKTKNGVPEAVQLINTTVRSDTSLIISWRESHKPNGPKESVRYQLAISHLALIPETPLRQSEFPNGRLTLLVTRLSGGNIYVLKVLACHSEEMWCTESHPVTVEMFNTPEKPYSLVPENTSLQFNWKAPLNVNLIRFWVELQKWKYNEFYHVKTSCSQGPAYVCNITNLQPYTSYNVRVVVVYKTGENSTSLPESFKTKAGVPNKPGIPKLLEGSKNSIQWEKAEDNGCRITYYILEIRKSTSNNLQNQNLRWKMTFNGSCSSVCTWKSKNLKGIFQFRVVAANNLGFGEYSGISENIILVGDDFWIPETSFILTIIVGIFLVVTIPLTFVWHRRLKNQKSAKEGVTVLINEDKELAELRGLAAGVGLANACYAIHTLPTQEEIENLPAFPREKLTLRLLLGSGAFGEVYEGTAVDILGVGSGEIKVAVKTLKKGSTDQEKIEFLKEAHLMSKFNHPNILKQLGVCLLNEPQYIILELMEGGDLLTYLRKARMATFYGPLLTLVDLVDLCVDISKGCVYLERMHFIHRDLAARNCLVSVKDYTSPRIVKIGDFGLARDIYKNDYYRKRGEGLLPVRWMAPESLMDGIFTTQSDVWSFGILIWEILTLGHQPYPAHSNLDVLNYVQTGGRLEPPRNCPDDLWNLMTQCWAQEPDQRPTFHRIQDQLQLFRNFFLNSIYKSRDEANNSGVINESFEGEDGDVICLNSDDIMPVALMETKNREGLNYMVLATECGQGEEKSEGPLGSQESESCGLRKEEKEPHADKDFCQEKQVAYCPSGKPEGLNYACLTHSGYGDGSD
Mitogen-activated protein kinase 14 (Homo sapiens), sequence (Q16539 whole entry): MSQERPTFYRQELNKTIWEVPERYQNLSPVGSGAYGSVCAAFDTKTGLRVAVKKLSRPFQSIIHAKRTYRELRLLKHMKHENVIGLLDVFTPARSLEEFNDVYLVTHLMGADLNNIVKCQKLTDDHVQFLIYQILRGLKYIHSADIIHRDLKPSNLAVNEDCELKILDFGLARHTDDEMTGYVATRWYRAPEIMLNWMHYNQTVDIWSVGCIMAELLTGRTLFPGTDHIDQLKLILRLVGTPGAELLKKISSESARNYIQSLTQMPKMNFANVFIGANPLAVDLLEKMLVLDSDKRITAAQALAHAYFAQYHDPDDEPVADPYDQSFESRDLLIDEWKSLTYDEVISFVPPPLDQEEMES
Ribosomal protein S6 kinase alpha-6 (Homo sapiens), sequence (Q9UK32 whole entry): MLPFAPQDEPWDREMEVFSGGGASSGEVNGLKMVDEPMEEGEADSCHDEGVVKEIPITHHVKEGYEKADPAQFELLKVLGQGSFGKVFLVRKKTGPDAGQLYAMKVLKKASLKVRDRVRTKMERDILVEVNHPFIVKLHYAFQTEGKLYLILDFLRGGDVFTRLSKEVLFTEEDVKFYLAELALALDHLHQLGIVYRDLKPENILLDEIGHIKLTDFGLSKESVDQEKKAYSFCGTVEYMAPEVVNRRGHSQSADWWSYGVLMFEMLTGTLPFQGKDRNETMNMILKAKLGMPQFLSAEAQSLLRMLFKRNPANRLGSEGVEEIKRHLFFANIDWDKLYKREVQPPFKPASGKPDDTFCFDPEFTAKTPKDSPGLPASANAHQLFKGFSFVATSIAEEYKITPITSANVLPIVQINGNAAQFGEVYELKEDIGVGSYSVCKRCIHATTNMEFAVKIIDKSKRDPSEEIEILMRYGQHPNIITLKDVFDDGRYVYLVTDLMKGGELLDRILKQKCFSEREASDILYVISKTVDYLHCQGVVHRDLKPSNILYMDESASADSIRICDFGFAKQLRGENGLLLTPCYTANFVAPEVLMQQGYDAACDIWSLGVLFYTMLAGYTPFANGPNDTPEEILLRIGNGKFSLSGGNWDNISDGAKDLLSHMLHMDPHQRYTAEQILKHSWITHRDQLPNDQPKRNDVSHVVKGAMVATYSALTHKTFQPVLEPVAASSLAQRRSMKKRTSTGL

Row | Structure (SMILES) | residual activity [1] [%] | residual activity [2] [%] | residual activity [3] [%] | residual activity [4] [%] | residual activity [5] [%] | residual activity [6] [%] | residual activity [7] [%] | residual activity [8] [%] | residual activity [9] [%] | residual activity [10] [%] | residual activity [11] [%] | residual activity [12] [%] | residual activity [13] [%] | residual activity [14] [%] | residual activity [15] [%] | residual activity [16] [%] | residual activity [17] [%] | residual activity [18] [%] | residual activity [19] [%] | residual activity [20] [%]
1 | Nc1ncnc2[nH]nc(Nc3ccc(F)cc3)c12 | 104 | 91 | 72 | 18 | 67 | 104 | 95 | 104 | 50 | 106 | 64 | 42 | 24 | 59 | 17 | 48 | 30 | 78 | 47 | 
2 | O=c1cc(N2CCOCC2)oc2c1ccc1ccccc12 | 99 | 67 | 99 | 107 | 75 | 100 | 99 | 87 | 93 | 108 | 97 | 57 | 46 | 109 | 99 | 110 | 101 | 100 | 92 | 98
3 | O=c1cc(N2CCOCC2)oc2c(-c3ccccc3)cccc12 | 100 | 73 |  |  | 65 |  |  |  |  | 138 |  | 69 | 55 |  |  |  |  |  |  | 64
4 | NC(=O)Nc1sc(-c2ccc(F)cc2)cc1C(N)=O | 89 | 53 | 30 | 1 | 56 | 91 | 94 | 91 | 41 | 85 | 33 | 33 | 9 | 30 | 7 |  |  | 91 | 77 | 73
5 | CC(C)[C@H](CO)Nc1nc(Nc2cc(N)cc(Cl)c2)c2ncn(C(C)C)c2n1 | 91 | 52 | 83 | 21 | 62 |  |  | 84 | 53 | 32 | 6 |  |  |  |  | 18 | 6 |  | 95 | 96
6 | Nc1ncnc2c1c(-c1ccc(Oc3ccccc3)cc1)cn2C1CCCC1 | 90 | 70 | 0 | -1 | 55 | 88 | 82 | 59 | 14 | 123 | 39 | 65 | 37 | 106 | 69 | 91 | 76 | 86 | 63 | 92
7 | Nc1n[nH]c2nc3ccccc3nc12 | 94 | 84 | 100 | 82 |  |  |  | 99 | 100 | 118 | 87 | 65 | 54 | 93 | 77 | 83 | 71 | 90 | 97 | 
8 | COc1cc2nccc(Oc3ccc(NC(=S)NC(=O)c4ccccc4C)cc3)c2cc1OC | 87 | 70 | 75 | 78 | 0 | 79 | 52 | 45 | 18 | 96 | 81 | 70 | 19 |  |  | 88 | 123 | 82 | 68 | 30
9 | CCCCc1c(-c2ccc(OC)cc2)[nH]c2nccnc12 | 79 |  | 45 | 63 | 103 |  | 88 | 107 | 105 | 122 | 109 | 55 | 52 | 70 | 70 | 89 | 100 |  |  | 85
10 | CCN1/C(=C/C(C)=O)Sc2ccc(OC)cc21 | 78 | 73 |  |  |  |  |  |  |  |  |  |  |  | 77 | 57 |  |  |  |  | 
11 | O=C1C(Cl)=C(N2C(=O)CCC2=O)C(=O)c2ccccc21 | 45 | 16 | 102 | 86 | 81 | 101 | 97 |  |  | 120 | 131 | 73 | 75 |  |  | 92 | 99 | 86 | 92 | 92
12 | O=S(=O)(c1cccc2cnccc12)N1CCCNCC1 | 25 | 4 | 53 | 39 |  |  |  |  | 123 | 84 | 47 |  |  |  |  | 85 | 49 |  |  | 
13 | N#C/C(=C\c1ccc(O)c(O)c1)C(=O)NCc1ccccc1 | 103 | 78 |  |  |  |  |  |  |  |  | 102 | 67 | 45 | 122 |  |  |  | 72 | 102 | 
14 | Nc1nc(Nc2ccc(S(N)(=O)=O)cc2)nn1C(=O)c1c(F)cccc1F | 16 | 3 |  |  | 33 | 101 | 82 | 81 | 28 | 28 | 8 | 32 | 8 | 19 | 4 | 27 | 2 |  |  | 81
15 | Cn1c2ccccc2c2c3c(c4c5ccccc5n(CCC#N)c4c21)CNC3=O | 43 | 31 | -1 | 1 |  | 1 | 3 |  |  | 7 | 4 | 1 | 1 | 0 | -1 | 4 | 4 |  |  | 
16 | COc1cc2ncnc(Nc3cccc(Cl)c3)c2cc1OC | 103 | 87 | 39 | 6 | 83 | 100 | 105 | 62 | 15 |  |  | 102 | 59 | 87 | 47 | 123 | 64 | 56 | 25 | 116
17 | CN(C)S(=O)(=O)c1ccc2c(c1)/C(=C/c1cc3c([nH]1)CCCC3)C(=O)N2 | 99 |  |  |  |  |  |  |  |  |  |  |  |  |  |  |  |  |  |  | 
